# HCMV inh = blocks human cytomegalovirus replication | HFF cells, HCMV-luciferase reporter, 72 h; hits give low values | activity change, negative = inhibition, % at 57.5 µM | AID 1259415 | 4.5% of 410,000 active; in the data active = activity change below about -60%; inconclusive = no clear call, values can overlap the other calls; inactive = above about -39%; note: % is set by controls: 0 for no effect and ±100 for the full control effect
#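 Two compound doses tested in HFFs infected with HCMV-luciferase, MOI 1 PFU/cell, 72 h at 37C. Lysate luminescence read with OneGlo; data normalized against buffer-only and 10uM Salinomycin inhibitor controls.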
# Shiga inhibitor = inhibitors of Shiga toxin in Vero cells. Vero cells, Shiga toxin protein synthesis inhibition reporter. 9.2% of 290,000 active. inhibition, % at 38.7 µM; in the data active = inhibition mostly above about 28%, no sharp cut-off; inactive = mostly below about 43%; note: 0% is about no effect
# Cycloheximide cs = counter-screen hit for Shiga toxin inhibitors, cycloheximide | 12% of 300,000 active | max response, % | cell reporter, cycloheximide protein synthesis inhibition counterscreen; in the data active = max response mostly above about 13%, no sharp cut-off; inactive = mostly below about 14%; note: read at 38.3 µM for the half of the compounds with a filed dose; 0% is about no effect
# HCV inh = inhibitors of hepatitis C virus infection. Huh7.5.1 HCVcc-Cre infection, luciferase reporter, 44 h. Potency, µM (highest dose often 41.8 µM), for inactives: top-dose activity change, negative = inhibition, actives largely listed as inhibitors. 3.4% of 340,000 active. AID 651820; note: potency is the fitted concentration of half-maximal effect; % is set by controls: 0 for no effect and ±100 for the full control effect
#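 Infectious HCV cell culture screen: compound-treated cells (1,000/well, pre-plated 4 h) are infected with HCVcc-Cre at roughly 0.5 moi and grown 44 h. Infection is quantified by luciferase signal after 15 min substrate incubation at room temperature.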
# Pf growth 48h = inhibits P. falciparum growth in the first generation, 48 h. P. falciparum luciferase growth in erythrocytes, 48 h. Potency, µM (highest dose often 28.7 µM), without a hit: at the top dose activity change, negative = inhibition, most hits filed as inhibitors. 5.9% of 310,000 active; note: potency is the fitted concentration of half-maximal effect; % is set by controls: 0 for no effect and ±100 for the full control effect
#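 A one-generation exposure of luciferase-tagged malaria parasites in RPMI 1640/Albumax erythrocyte culture, 37 C and 5% CO2. Inhibition is inferred from decreased luminescence after adding detection reagent.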
# Pf growth 96h = P. falciparum growth inhibition at 96 hours. 6.9% of 320,000 active. Potency, µM (top dose mostly 28.7 µM), without a hit: at the top dose activity change, negative = inhibition, actives largely listed as inhibitors. P. falciparum luciferase reporter growth, 96 h; note: potency is the fitted concentration of half-maximal effect; % is set by controls: 0 for no effect and ±100 for the full control effect
#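 Plates of compound plus infected erythrocytes (2% hematocrit, 0.05% parasitemia final) incubate 96 hours, 37 C, 5% CO2. Detection reagent added; reduced luminescence from the parasites' luciferase reporter flags inhibition.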
# * hit, by the source's call; i = inactive; u = inconclusive; x = no result shown; [ ] = another dose, or the depositor's remark. Sampled rows, rich in hits. Any-hit rate of the full collection: about 21%. Unless noted, calls come from the whole dose curve; as a rule, active = well fitted inhibition curve with a large enough effect; inconclusive = small, poorly fitted or top-dose-only effect, or another doubt; inactive = no such curve, though single readings can be large or run the other way.
SMILES,HCMV inh,Shiga inhibitor,Cycloheximide cs,HCV inh,Pf growth 48h,Pf growth 96h
COc1cccc(NC(=O)c2ccc(C(=O)c3ccccc3)o2)c1,61.4,92.9*,37.6*,u,0.3%,u
CSc1cccc(NC(=O)c2[nH]c(C)c(C(C)=O)c2C)c1,93.7,93.5*,43.9*,u,-73.4%,u
CC(C)CN(C(=O)CSc1nnc(-c2cccs2)n1N)c1c(N)n(Cc2ccccc2)c(=O)[nH]c1=O,-6.7,x,x,-0.8%,u,5.4%
Cc1cccc2c1cnn2C(=O)CCC(=O)NCC(C)c1ccccc1 (stereo unspecified),-25.7,-2.3,-2.7,14.0%,3.5%,u
CCNC(=S)N1CCc2ccccc2C1,u,-4.4,8.7,-5.3%,23.8%,3.1%
CCOc1cc(C2Nc3ccccc3NC3=C2C(=O)CC(C)(C)C3)ccc1O (stereo unspecified),41.5,7.5,13.8*,-9.2%,-22.0%,407.8%
O=C(NCc1ccccc1C(F)(F)F)C1CC(c2ccc(C(F)(F)F)cc2)=NO1 (stereo unspecified),u,0.5,-2.5,-0.4%,u,64.4%
Cc1ccccc1C(=O)NC1CCN(Cc2ccccc2)CC1,-30.7,18.7,-2.6,20.0%,15.9%,3.7%
CN(C)c1ccc(-c2nc3cnccn3c2Nc2ccc3c(c2)OCCO3)cc1,-8.2,87.4*,31.0*,-21.4%,u,u
COc1ccc(-n2nc(C(=O)O)c(=O)n(C)c2=O)cc1,-6.1,x,x,x,x,x
CC(=O)NC(=S)Nc1ccc(NC(=S)NC(=O)c2cccs2)cc1,9.4,-13.1,-4.2,-5.1%,u,45.6%
CCC(C)(C)C1CCc2[nH]nc(C(=O)N/N=C(\C)c3ccco3)c2C1 (stereo unspecified),u,106.7*,61.0*,u,80.8%,-15.4%
O=C(O)c1ccc(NC(=O)c2ccc(COc3ccccc3)o2)cc1,31.3,55.2,17.0,13.3%,12.8%,51.8%
O=C(CCNC(=O)c1ccc(Cl)cc1)NCC(c1ccco1)N1CCCCC1 (stereo unspecified),-22.6,x,x,6.6%,u,4.65µM*
Cc1ccc2nc(COc3cccc(NC(=O)COc4ccccc4F)c3)cc(=O)n2c1,31.2,x,x,x,x,x
COc1ccc(C(CCN2CCN(c3ccccc3)CC2)c2c(O)cc(OC)cc2OC)cc1 (stereo unspecified),61.6,-10.6,-5.1,-23.4%,1.04µM*,0.465µM*
COc1ccc(C2=Nn3c(nnc3-c3cc(OC)ccc3OC)SC2)cc1,x,-7.8,-4.5,x,x,x
CCNc1nc(NCC)nc(N/N=C/c2ccc([N+](=O)[O-])o2)n1,u,-2.5,4.6,-27.6%,x,4.15µM*
Cc1[nH]c2ccccc2c1C(=O)COC(=O)c1cccc(S(=O)(=O)N2CCCCC2)c1,-77.9*,1.0,-4.0,u,u,u
Cn1c(=O)n(/N=C/c2ccccc2)c2ccccc21,70.1,44.5*,12.6,3.7%,64.9%,84.1%
C#CCN(C[C@H]1[C@H](OC(=O)NCc2ccccc2)[C@H](OC(=O)NCc2ccccc2)C[C@H]2C(=O)N(c3ccccc3)C(=O)[C@@H]12)S(=O)(=O)c1ccc(C)cc1,-13.9,x,x,x,x,x
CC(C)(CC(=O)NCc1ccc(Cl)cc1Cl)CC1=NS(=O)(=O)c2ccccc2N1,-89.3*,x,x,x,x,x
O=C(Nc1nc2ccc(Cl)cc2s1)c1ccco1,42.9,62.3*,41.2*,5.6%,188.5%,x
CCCC(=O)Nc1sc(C(=O)Nc2cccc(N)c2)c(C)c1C(=O)OC,57.3,59.4*,51.4*,u,58.6%,13.5%
COC(=O)CC1=C(C(=O)OC)C(c2cccs2)C(C#N)=C(N)O1 (stereo unspecified),-100.7*,21.0,-7.0,22.2%,-13.0%,x
SMILES,HCMV inh,Shiga inhibitor,Cycloheximide cs,HCV inh,Pf growth 48h,Pf growth 96h
Cc1ccc(S(=O)(=O)NCc2ccccc2)cc1C(=O)N1CC(C)CC(C)C1 (stereo unspecified),-40.0,x,x,-0.2%,u,u
NC(=O)CCCCC(=O)OCCCc1cccs1,-13.0,-7.6,-1.7,16.9%,-5.8%,4.65µM*
CCc1ccc(-c2cc(C)no2)cc1S(=O)(=O)Nc1cc(C)on1,4.1,14.1,-2.7,3.4%,11.2%,u
Cc1cccc(NC(=O)CN2C(=O)N/C(=C/c3cc(C)n(C(C)C)c3C)C2=O)c1,-19.3,36.8,-0.7,u,x,u
Cc1nn(CC(=O)N2CCN(C34CC5CC(CC(C5)C3)C4)CC2)c(C)c1[N+](=O)[O-],-30.9,-11.8,-1.2,-2.3%,0.8%,u
CCC(=O)NC(=S)NNC(=O)c1ccc([N+](=O)[O-])cc1,30.5,-7.5,18.7,3.4%,u,13.1µM*
Cc1ccccc1NS(=O)(=O)c1cc(C(=O)NCCC2=CCCCC2)ccc1C,u,-18.0,1.8,u,u,u
Cc1cc(Br)ccc1OCC(=O)NC1CCCC1,-33.8,51.6*,35.2*,u,10.0%,-26.7%
Cc1ccc(-c2csc3nc[nH]c(=O)c23)cc1,u,5.7,5.5,-11.5%,-1.0%,224.5%
CCCNC(=O)c1ccc(COc2ccc(C)cc2)o1,18.8,-5.5,0.9,-1.3%,u,u
O=[N+]([O-])c1cc(S(=O)(=O)N2CCCCCC2)ccc1Cl,u,-9.5,0.3,11.2µM*,-7.1%,31.2%
COc1ccc(OC)c(NC(=O)c2cc3c(Cl)nc4ccccc4c3s2)c1,-18.4,6.0,-1.0,-25.9%,39.2%,0.1%
COc1ccc(/C=C/c2ccc3cccc(O)c3n2)c(OC)c1OC,-93.5*,113.1*,39.0*,-57.2%,2.5%[0.00184 µM],-14.9%
Cc1c(NC(=O)c2ccccc2N)cccc1C(=O)O,84.8,46.0*,24.7*,15.5%,182.2%,u
NC(=O)COc1ccc2cc(-c3ccccc3)c(=O)oc2c1,-1.7,62.1*,31.9*,27.6%,60.0%,27.1%
NC(=O)c1ccc(NC(=O)CCC(=O)N2CCN(S(=O)(=O)c3ccc(Cl)cc3)CC2)cc1,0.0,-2.2,0.6,11.6%,u,u
CC(C)(C)OC(=O)NCCC(=O)N/N=C/c1cccc2cccnc12,8.1,15.3,-1.4,-0.7%,u,-9.7%
c1ccc(CSc2nnc(SCc3ccccn3)s2)nc1,144.8,59.1*,30.4*,-6.1%,11.0%,23.4%
Cc1ccc(N2CCN(C(=O)NCc3noc4ccc(C)cc34)CC2)c(C)c1,-12.1,x,x,x,x,x
Cc1cc(CNC(=O)COc2ccc(F)cc2)c2ccccc2n1,u,23.8,-0.1,1.0%,-4.2%,-34.1%[1.15 µM]
S=c1nc(C2COc3ccccc3O2)[nH][nH]1 (stereo unspecified),11.9,11.6,7.7,9.1%,22.1%,-19.6%
Cc1sc2nc(CN3CCCC3)nc(N3CCN(S(=O)(=O)c4cccs4)CC3)c2c1C,-14.9,-20.7,-11.0,-17.2%,u,u
CC(C)NC(=O)N(C)C[C@H]1Oc2ccc(NS(=O)(=O)c3ccccc3)cc2C(=O)N([C@H](C)CO)C[C@H]1C,-0.1,x,x,9.6%,x,x
COc1cccc(CN(C)C(=O)c2cc(S(=O)(=O)NC3CCCCC3)ccc2C)c1OC,-8.4,x,x,u,u,u
CCOC(=O)C1CCN(C(=O)CN2c3ccc(C(C)C)cc3-c3ccccc3S2(=O)=O)CC1,4.7,x,x,x,x,x
Cc1onc(-c2c(F)cccc2Cl)c1C(=O)Nc1ccc(S(=O)(=O)N2CCOCC2)cc1,-69.2*,x,x,2.9%,x,x
CCCCN(CC)CCNC(=O)Cn1cnc2sc(C)c(S(=O)(=O)N3CCN(c4ccccc4OC)CC3)c2c1=O,-1.6,x,x,x,x,x
CCOc1ccccc1N(CC)C(=O)c1cc2c(=O)[nH]c3ccc(C)cc3c2s1,-3.6,x,x,x,x,x
Cc1cc(NC(=O)CSc2ccc3nnc(-c4ccccn4)n3n2)no1,50.7,-3.2,-1.2,0.1%,u,11.7µM*
